# Reference: PubChem BioAssay
# Where “and” joins values, the source holds several entries; their conditions need not be identical. Equal values may be shown once. Calls of active or inactive are those of the source. Cut-off read from the data, not from the text of the source, unless noted: active = parasite load remaining mostly below about 12% (no sharp cut-off); inactive = mostly above about 10%.
# Experiments:
# [1] = yeast 75Q aggregation reduction – 75Q-TubU reporter (AID 1593); conditions: Yeast 75Q polyglutamine aggregation reporter
# [2] = blockers of cytochrome c efflux from mitochondria – biochemical, purified mitochondria (AID 1603); conditions: stronger effect = lower value;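 note: mouse liver mitochondria challenged with calcium chloride; signal normalized to the plate average as 100%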
# [3] = polyglutamine aggregate formation blockers (AID 1604); conditions: polyglutamine-induced protein aggregation inhibition assay; stronger effect = higher value; tested at 2.5 µM
# [4] = P. berghei load reduction in hepatocytes – cell-based, HepG2, luciferase luminescence, HepG2 viability, primary screen (AID 624349);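 note: 100% = mean of DMSO negative control wells on the same plate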; conditions: P. berghei liver stage in HepG2, luciferase luminescence, concentration not given here; parasite load remaining: stronger effect = lower value; viability: measured here: HepG2 viability without parasites
# [5] = Wnt pathway potentiators raising nuclear beta-catenin – imaging, WNT3A-conditioned medium, mouse C2C12, NPC library, primary screen (AID 1117326; in the data active = nuclear beta-catenin stimulation mostly above about 4.2%, no sharp cut-off; inactive = mostly below about 10%); conditions: stronger effect = higher value
# [6] = stimulators of insulin release from INS-1E, primary screen, cell-based, 5 mM glucose, NPC library (AID 1117329;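 active = compound raises insulin release from rat beta cells at 5 mM glucose, no numeric limit stated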); conditions: rat INS-1E insulin secretion, at 10 µM, stronger effect = higher value
# [7] = growth inhibition of GSK3B-pretreated HCT116 cells – cell-based, CellTiter-Glo, 0.2 to 20 µM (AID 1117336;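 active = compounds lowering colon cancer cell viability after pretreatment blocking the GSK3B kinase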); conditions: HCT116 viability after GSK3B inhibitor, at 20 µM, stronger effect = higher value
# [8] = inhibition of endothelial tube formation, primary screen, imaging, VEGF stimulated, CD31 staining, tube area, NPC library (AID 1117340;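 active = compound that reduces growth-factor-driven endothelial tube area in a mixed cell culture, no cutoff stated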); conditions: VEGF-stimulated ADSC/ECFC co-culture, at 10 µM, stronger effect = higher value
# [9] = GLP1 release stimulators, primary, NCI-H716, NPC library (AID 1117341;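 active = compound raises GLP1 secretion from the human gut endocrine cells, with no numeric limit stated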); conditions: NCI-H716 cells, at 10 µM, stronger effect = higher value
# [10] = HCT116 colon cancer cell growth inhibition, primary screen, CellTiter-Glo luminescence, NPC library (AID 1117342;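 active = compounds that lower survival of HCT116 colon cancer cells in the luminescence readout, no numeric limit stated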); conditions: at 20 µM (top of the series)
# [11] = reduced SW480 viability measured with CellTiter-Glo, NPC library, primary (AID 1117343;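 active = compounds that lower viability of the colon cancer cells in the luminescence readout, with no numeric limit stated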); conditions: CellTiter-Glo luminescence; at 20 µM (top of the series)
# [12] = NPC library primary testing for decreased DLD-1 cell viability via CellTiter-Glo (AID 1117346;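 active = compounds that lower survival of DLD-1 colon cancer cells in the luminescence readout, no cutoff given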); conditions: DLD-1 viability, CellTiter-Glo luminescence; at 20 µM (top of the series)
# [13] = target: 6-phosphogluconate dehydrogenase, decarboxylating (Homo sapiens) (UniProt P52209); assay: inhibition of human phosphogluconate dehydrogenase – biochemical, recombinant enzyme, NADPH absorbance, primary screen (AID 1159550;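 active = at least 20% inhibition of 6-phosphogluconate dehydrogenase activity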); conditions: recombinant 6PGD, NADPH absorbance 341 nm; at 10 µM; stronger effect = higher value
# [14] = EMT-state selective cytotoxicity in co-culture – imaging, PC-3E GFP, TEM4-18 mCherry, primary screen (AID 1345086;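 active = compounds killing one labelled cell type while sparing the other, by normalised counts and ratio limits, not self-fluorescent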;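 for all read-outs here: cells exposed to compound for 72 h before imaging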;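 for red/green cell ratio (normalised): normalised mesenchymal count divided by normalised epithelial count so high means epithelial killing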); conditions: PC-3E GFP / TEM4-18 mCherry co-culture, imaging cell counts, at 1 µM; for red/green cell ratio (normalised): actives lie on both sides
# [15] = tested on: Aerobactin synthetase IucA (Klebsiella pneumoniae hvKP1); assay: IucA enzyme inhibition, primary screen, biochemical, Spectrum library (AID 1346200; call rule not given here;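 note: 100% = wells without compound and 0% = wells lacking enzyme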); conditions: malachite green pyrophosphate, A620, at 8 µM, stronger effect = lower value
# [16] = viability loss with induced miR-34 in A549 – imaging, A549 dox-inducible miR-34, nuclei and caspase counts, primary screen (AID 1347080;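 active = compounds whose cell count with miR-34 switched on is under 0.7 times the count with it off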); conditions: A549 miR-34 inducible, Hoechst nuclei count, 48 h
# [17] = MELAS cybrid and Rieske KO viability enhancers – cell-based, MELAS cybrids, Rieske KO mouse fibroblasts, CellTiter-Glo, primary screen (AID 1508586;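 active = mean z-score across replicates of 1.96 or higher in either the MELAS or the Rieske mutant cell line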;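 note: z relative to plate mean and SD of compound and empty wells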); conditions: low glucose
# [18] = target: NAD(+) hydrolase SARM1 (Homo sapiens) (UniProt Q6SZW1); assay: blocking NAD cleavage by SARM1 SAM-TIR – cell lysate, NAD-Glo luminescence (AID 1508614;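 active = compound whose remaining NAD level is above about 45 nM, limit read from the data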;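 note: higher remaining NAD means stronger inhibition of SARM1 NADase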); conditions: SAM-TIR HEK293T lysate NADase, at 1 µM, stronger effect = higher value
# [19] = target: Mitogen-activated protein kinase 7 (Homo sapiens) (UniProt Q13164); assay: Gal4-ERK5 driven luciferase induction – cell-based, HTS, primary screen (AID 1508626;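 active = luciferase signal above three times the same-plate solvent-only control wells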;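 note: luciferase driven by Gal4-ERK5 fusion binding five Gal4 sites before minimal TATA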); conditions: HeLa Gal4-ERK5 transactivation, 18 h, at 5 µM, stronger effect = higher value
# [20] = measured here: epithelial PC-3E GFP cell survival
# [21] = measured here: mesenchymal TEM4-18 mCherry cell survival
# [22] = measured here: relative caspase fold change +Dox/-Dox
# [23] = measured here: total cells with miR-34 induction, stronger effect = lower value
# [24] = measured here: total cells without miR-34 induction
# [25] = MELAS cybrid survival, CellTiter-Glo 48 h, stronger effect = higher value
# [26] = Rieske KO mouse fibroblast survival, CellTiter-Glo 72 h
# Sequence of Mitogen-activated protein kinase 7 (Homo sapiens) (Q13164 whole entry, looked up, the tested form may be a part): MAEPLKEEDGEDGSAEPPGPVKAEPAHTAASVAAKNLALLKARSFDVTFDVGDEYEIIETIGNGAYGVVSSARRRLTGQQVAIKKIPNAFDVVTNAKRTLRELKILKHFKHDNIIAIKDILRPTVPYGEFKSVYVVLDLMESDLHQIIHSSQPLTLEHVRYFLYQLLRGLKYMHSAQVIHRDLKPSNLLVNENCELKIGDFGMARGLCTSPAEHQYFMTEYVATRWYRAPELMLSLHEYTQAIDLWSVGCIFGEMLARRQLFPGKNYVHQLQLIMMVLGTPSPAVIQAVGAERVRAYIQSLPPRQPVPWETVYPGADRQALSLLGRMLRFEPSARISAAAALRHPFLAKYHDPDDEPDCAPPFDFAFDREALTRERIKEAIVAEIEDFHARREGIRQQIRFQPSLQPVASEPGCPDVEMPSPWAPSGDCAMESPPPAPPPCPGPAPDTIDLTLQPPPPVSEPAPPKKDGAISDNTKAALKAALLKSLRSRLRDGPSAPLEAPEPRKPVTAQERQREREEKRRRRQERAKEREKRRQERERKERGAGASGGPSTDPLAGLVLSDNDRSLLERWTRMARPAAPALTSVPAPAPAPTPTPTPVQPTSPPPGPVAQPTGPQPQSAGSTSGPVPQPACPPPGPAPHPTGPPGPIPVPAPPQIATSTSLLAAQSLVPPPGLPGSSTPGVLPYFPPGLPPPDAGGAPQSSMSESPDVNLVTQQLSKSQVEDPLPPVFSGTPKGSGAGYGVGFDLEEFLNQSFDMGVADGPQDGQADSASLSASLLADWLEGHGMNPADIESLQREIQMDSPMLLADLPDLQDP
# Sequence of 6-phosphogluconate dehydrogenase, decarboxylating (Homo sapiens) (P52209 whole entry, looked up): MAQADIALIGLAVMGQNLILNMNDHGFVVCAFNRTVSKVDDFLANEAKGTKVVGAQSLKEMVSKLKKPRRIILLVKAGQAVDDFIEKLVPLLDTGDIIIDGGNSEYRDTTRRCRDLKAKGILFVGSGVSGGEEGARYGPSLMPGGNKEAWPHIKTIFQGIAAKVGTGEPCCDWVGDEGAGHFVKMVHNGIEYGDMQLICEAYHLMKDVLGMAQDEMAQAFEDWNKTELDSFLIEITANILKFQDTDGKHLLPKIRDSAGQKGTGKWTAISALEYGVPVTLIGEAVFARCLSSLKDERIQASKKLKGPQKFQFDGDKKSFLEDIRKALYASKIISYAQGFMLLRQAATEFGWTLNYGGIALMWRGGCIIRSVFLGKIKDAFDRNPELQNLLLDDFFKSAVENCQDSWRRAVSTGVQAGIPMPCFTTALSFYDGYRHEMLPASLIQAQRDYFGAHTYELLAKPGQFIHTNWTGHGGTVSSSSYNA
# Sequence of NAD(+) hydrolase SARM1 (Homo sapiens) (Q6SZW1 whole entry, looked up, the tested form may be a part): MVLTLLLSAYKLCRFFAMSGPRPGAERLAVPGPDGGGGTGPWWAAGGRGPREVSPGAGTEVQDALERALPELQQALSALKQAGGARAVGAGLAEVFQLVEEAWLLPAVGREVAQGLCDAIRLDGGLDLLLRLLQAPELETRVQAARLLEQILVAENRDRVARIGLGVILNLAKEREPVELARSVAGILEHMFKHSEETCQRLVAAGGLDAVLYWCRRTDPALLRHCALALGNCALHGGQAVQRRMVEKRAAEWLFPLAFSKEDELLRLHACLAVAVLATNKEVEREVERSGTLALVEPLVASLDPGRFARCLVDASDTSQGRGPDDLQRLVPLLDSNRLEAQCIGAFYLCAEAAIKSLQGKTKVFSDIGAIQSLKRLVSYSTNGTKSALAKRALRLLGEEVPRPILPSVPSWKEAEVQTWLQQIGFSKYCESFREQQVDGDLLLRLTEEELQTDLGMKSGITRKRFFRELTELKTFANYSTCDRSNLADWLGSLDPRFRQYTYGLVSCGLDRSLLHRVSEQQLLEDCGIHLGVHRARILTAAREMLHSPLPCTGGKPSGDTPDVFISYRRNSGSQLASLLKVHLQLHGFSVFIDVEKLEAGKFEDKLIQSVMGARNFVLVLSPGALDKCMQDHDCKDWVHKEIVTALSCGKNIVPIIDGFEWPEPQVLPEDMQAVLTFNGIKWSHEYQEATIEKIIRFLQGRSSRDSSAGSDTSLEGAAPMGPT
smiles,measurement,setting,value
CCC1(CC)C(=O)C=CNC1=O,score,[1],0.96 and 1.19
same,cytochrome c release ratio,[2],1.06 and 0.67
same,inhibition of aggregation,[3],63.5% and 88.5%
same,parasite load remaining,[4],98.5% (inactive) and 80.5% (inactive)
same,viability,[4],103% and 91.2%
same,nuclear beta-catenin stimulation,[5]; at 10 µM,-0.7% (inactive)
same,nuclear beta-catenin stimulation,"[5]; stimulation, at 2 µM",-1.5%
same,insulin secretion stimulation,[6],0.8% (inactive)
same,viability decrease,[7],-18% (inactive)
same,tube area decrease,[8],-3.8% (inactive)
same,GLP1 secretion stimulation,[9],-1.4% (inactive)
same,inhibition of viability,[10],-8.6% (inactive)
same,viability decrease (inhibition),[11],4.3% (inactive)
same,viability decrease (inhibition),[12],-15.1% (inactive)
same,inhibition,[13],8.27% (inactive)
same,red/green cell ratio (normalised),[14],0.86 (inactive)
same,normalised cell number,[14]; [20],1.13
same,normalised cell number,[14]; [21],0.97
same,activity remaining,[15],115% (inactive)
same,fold change,[16]; stronger effect = lower value,0.859 (inactive)
same,fold change,[16]; [22],1.13
same,cell count,[16]; [23],8380
same,cell count,[16]; [24],9750
same,z-score,[17]; [25],0.0321 (inactive)
same,z-score,[17]; [26],-1.05
same,remaining NAD,[18],10 nM (inactive)
same,luciferase signal,[19],36 AU (inactive)
CC1=C2[C@H]3OC(=O)[C@@H](C)[C@@H]3CC[C@@]2(C)C=CC1=O,parasite load remaining,[4],92.1% (inactive)
same,viability,[4],72.5%
same,nuclear beta-catenin stimulation,[5]; at 10 µM,0.7% (inactive)
same,nuclear beta-catenin stimulation,"[5]; stimulation, at 2 µM",1%
same,insulin secretion stimulation,[6],0% (inactive)
same,viability decrease,[7],1.65% (inactive)
same,tube area decrease,[8],15.6% (inactive)
same,GLP1 secretion stimulation,[9],-0.6% (inactive)
same,inhibition of viability,[10],1.8% (inactive)
same,viability decrease (inhibition),[11],14.6% (inactive)
same,viability decrease (inhibition),[12],3.8% (inactive)
same,inhibition,[13],10.8% (inactive)
same,red/green cell ratio (normalised),[14],0.97 (inactive)
same,normalised cell number,[14]; [20],1.11
same,normalised cell number,[14]; [21],1.07
same,activity remaining,[15],93.8% (inactive)
same,fold change,[16]; stronger effect = lower value,0.915 (inactive)
same,fold change,[16]; [22],0.797
same,cell count,[16]; [23],8180
same,cell count,[16]; [24],8940
same,luciferase signal,[19],44 AU (inactive)
C[C@H]1C(=O)O[C@@H]2CCN3CC=C(COC(=O)[C@](C)(O)[C@]1(C)O)[C@H]23,score,[1],1.29
same,cytochrome c release ratio,[2],0.94
same,inhibition of aggregation,[3],36.1%
same,parasite load remaining,[4],96.1% (inactive) and 65.8% (inactive) and 70.5% (inactive)
same,viability,[4],103% and 66% and 74.5%
same,nuclear beta-catenin stimulation,[5]; at 10 µM,-0.7% (inactive)
same,nuclear beta-catenin stimulation,"[5]; stimulation, at 2 µM",-0.6%
same,insulin secretion stimulation,[6],-0.1% (inactive)
same,viability decrease,[7],-4.9% (inactive)
same,tube area decrease,[8],17.9% (inactive)
same,GLP1 secretion stimulation,[9],-1.4% (inactive)
same,inhibition of viability,[10],-6% (inactive)
same,viability decrease (inhibition),[11],-1.2% (inactive)
same,viability decrease (inhibition),[12],-12.1% (inactive)
same,inhibition,[13],17% (inactive)
same,red/green cell ratio (normalised),[14],1.08 (inactive)
same,normalised cell number,[14]; [20],0.97
same,normalised cell number,[14]; [21],1.05
same,activity remaining,[15],111% (inactive)
same,fold change,[16]; stronger effect = lower value,0.8 (inactive)
same,fold change,[16]; [22],1.54
same,cell count,[16]; [23],8710
same,cell count,[16]; [24],10900
same,luciferase signal,[19],56 AU (inactive)
Cc1cc(O)ccc1Cl,score,[1],0.98
same,cytochrome c release ratio,[2],1.22
same,inhibition of aggregation,[3],88%
same,parasite load remaining,[4],125% (inactive) and 54.1% (inactive)
same,viability,[4],73.3% and 86.2%
same,nuclear beta-catenin stimulation,[5]; at 10 µM,0.9% (inactive)
same,nuclear beta-catenin stimulation,"[5]; stimulation, at 2 µM",1.9%
same,insulin secretion stimulation,[6],0.3% (inactive)
same,viability decrease,[7],-17% (inactive)
same,tube area decrease,[8],1.5% (inactive)
same,GLP1 secretion stimulation,[9],0.3% (inactive)
same,inhibition of viability,[10],3.83% (inactive)
same,viability decrease (inhibition),[11],26.8% (inactive)
same,viability decrease (inhibition),[12],-3.4% (inactive)
same,inhibition,[13],3.62% (inactive)
same,red/green cell ratio (normalised),[14],1.21 (inactive)
same,normalised cell number,[14]; [20],1.13
same,normalised cell number,[14]; [21],1.36
same,activity remaining,[15],115% (inactive)
same,fold change,[16]; stronger effect = lower value,0.943 (inactive) and 0.921 (inactive)
same,fold change,[16]; [22],0.551 and 0.785
same,cell count,[16]; [23],8310 and 10900
same,cell count,[16]; [24],8820 and 11800
same,z-score,[17]; [25],-0.196 (inactive)
same,z-score,[17]; [26],-0.163
same,remaining NAD,[18],10 nM (inactive)
same,luciferase signal,[19],32 AU (inactive)
